From PubChem BioAssay (NCATS)
Inconclusive results are not listed. Active and inactive are the calls of the source. The call rests on the fitted dose curve; in most records, active means well fitted curve in the direction sought with a large enough effect; inconclusive means small, poorly fitted or top-dose-only effect, or another doubt; inactive means no such curve, though single readings can be large; an effect the other way counts as inactive or inconclusive.

Legend:
[1] = system: NIH3T3; assay: qHTS assay to identify novel small-molecules to repurpose for Merkel cell carcinoma treatment (AID 1296009); conditions: MCC and control cell lines, CellTiter-Glo viability, 72 h; at 44.8 µM (top of the series) unless noted; further: nearly all actives have a fitted effect of over 60% in size
Procedure, shortened: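 After compound transfer in DMSO, plates were kept 72 hr at 37 degree celsius. Luminescent ATP signal from CellTiter-Glo served as viability measure, normalized against DMSO and no-cell controls.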

[2] = system: C33A; assay: Primary qHTS to identify gynecologic anti-cancer compounds using libraries of approved drugs and bioactive compounds (AID 1345084); conditions: Gynecologic cancer cell panel viability, ATPlite luminescence, 48 h; series mostly up to 57.5 µM; further: on the % scale 0 is the no-effect control and ±100 the full control effect; nearly all actives have a fitted effect of over 55% in size
Procedure, shortened: (§1)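 ATP-based viability (ATPlite), 1,000 cells/well, 16 h pre-incubation, 48 h compound at 37 C, 5% CO2, 15 min RT before read.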

[3] = system: CAOV3; assay: as above; conditions: Gynecologic cancer cell panel viability, ATPlite luminescence, 48 h; series mostly up to 57.5 µM
Procedure, shortened: as §1

[4] = system: CASKI; assay: as above; conditions: Gynecologic cancer cell panel viability, ATPlite luminescence, 48 h; series mostly up to 57.5 µM
Procedure, shortened: as §1

[5] = system: Es-2; assay: as above; conditions: Gynecologic cancer cell panel viability, ATPlite luminescence, 48 h; series mostly up to 57.5 µM
Procedure, shortened: as §1

[6] = system: HeLa; assay: as above; conditions: Gynecologic cancer cell panel viability, ATPlite luminescence, 48 h; series mostly up to 57.5 µM
Procedure, shortened: as §1

[7] = system: Hek293T; assay: as above; conditions: Gynecologic cancer cell panel viability, ATPlite luminescence, 48 h, control line for the selectivity index; series mostly up to 57.5 µM
Procedure, shortened: as §1

[8] = system: JEG-3; assay: as above; conditions: Gynecologic cancer cell panel viability, ATPlite luminescence, 48 h; series mostly up to 57.5 µM
Procedure, shortened: as §1

[9] = system: OV90; assay: as above; conditions: Gynecologic cancer cell panel viability, ATPlite luminescence, 48 h; series mostly up to 57.5 µM
Procedure, shortened: as §1

[10] = system: PA-1; assay: as above; conditions: Gynecologic cancer cell panel viability, ATPlite luminescence, 48 h; series mostly up to 57.5 µM
Procedure, shortened: as §1

[11] = system: SKOV3; assay: as above; conditions: Gynecologic cancer cell panel viability, ATPlite luminescence, 48 h; series mostly up to 57.5 µM
Procedure, shortened: as §1

[12] = system: Tov-21-G; assay: as above; conditions: Gynecologic cancer cell panel viability, ATPlite luminescence, 48 h; series mostly up to 57.5 µM
Procedure, shortened: as §1

[13] = system: Tov112D; assay: as above; conditions: Gynecologic cancer cell panel viability, ATPlite luminescence, 48 h; series mostly up to 57.5 µM
Procedure, shortened: as §1

O=C(O)c1ccc(CCCc2ccc(OCCc3ccc(F)cc3)cc2)o1
inactive: outcome [1] | Potency [2] | Potency [3] | Potency [4] | Potency [5] | Potency [6] | Potency [7] | Potency [8] | Potency [9] | Potency [10] | Potency [11] | Potency [12] | Potency [13]

CC1(C)CC2C(O)C3=C(CC(C)(O)C2C1)C(=O)OC3O (configuration not stated)
inactive: outcome [1] | Potency [2] | Potency [3] | Potency [4] | Potency [5] | Potency [6] | Potency [7] | Potency [8] | Potency [9] | Potency [10] | Potency [11] | Potency [12] | Potency [13]

C=C1C[C@]23C[C@H]1CC[C@H]2[C@@]12C=C[C@H](O)[C@@](C)(C(=O)O1)[C@H]2[C@@H]3C(=O)O
inactive: outcome [1] | Potency [2] | Potency [3] | Potency [4] | Potency [5] | Potency [6] | Potency [7] | Potency [8] | Potency [9] | Potency [10] | Potency [11] | Potency [12] | Potency [13]

CC1CCC2(O1)C(C)(C)CC(O[C@@H]1O[C@H](CO[C@@H]3OC[C@](O)(CO)[C@H]3O)[C@@H](O)[C@H](O)[C@H]1O)CC2(C)O (some centres not stated)
inactive: outcome [1] inactive [at 17.4 µM] | Potency [2] | Potency [3] | Potency [4] | Potency [5] | Potency [6] | Potency [7] | Potency [8] | Potency [9] | Potency [10] | Potency [11] | Potency [12] | Potency [13]

C=C1[C@@H]2CC[C@@]3(C)[C@H](c4ccoc4)OC(=O)C[C@]13O[C@H]1CC(=O)C(C)(C)[C@H](CC(=O)OC)[C@]12C
inactive: outcome [1] inactive [at 17.4 µM] | Potency [2] | Potency [3] | Potency [4] | Potency [5] | Potency [6] | Potency [7] | Potency [8] | Potency [9] | Potency [10] | Potency [11] | Potency [12] | Potency [13]

COc1ccc([C@H]2Cc3cccc(O)c3C(=O)O2)cc1
inactive: outcome [1] | Potency [2] | Potency [3] | Potency [4] | Potency [5] | Potency [6] | Potency [7] | Potency [8] | Potency [9] | Potency [10] | Potency [11] | Potency [12] | Potency [13]

COC(=O)C12C(=O)C(C)=C(O)C1(C)C(C)=CC1C34CCC(OC3=O)C(C)(C)C4CCC12C (configuration not stated)
inactive: outcome [1] inactive [at 17.4 µM] | Potency [2] | Potency [3] | Potency [4] | Potency [5] | Potency [6] | Potency [7] | Potency [8] | Potency [9] | Potency [10] | Potency [11] | Potency [12] | Potency [13]

COc1cc2c(cc1O)C1(Cc3ccc4c(c3C1=O)OCO4)N(C)CC2 (configuration not stated)
inactive: outcome [1] | Potency [2] | Potency [3] | Potency [4] | Potency [5] | Potency [6] | Potency [7] | Potency [8] | Potency [9] | Potency [10] | Potency [11] | Potency [12] | Potency [13]

CC/C=C\C[C@H]1C(=O)C=C[C@@H]1CCCCCCCC(=O)O
inactive: outcome [1] | Potency [2] | Potency [3] | Potency [4] | Potency [5] | Potency [6] | Potency [7] | Potency [8] | Potency [9] | Potency [10] | Potency [11] | Potency [12] | Potency [13]

CCS(=O)(=O)N1CCC([C@@H](C)n2c(C)c(C(=O)NCc3c(OC)cc(C)[nH]c3=O)c3ccccc32)CC1
inactive: outcome [1] | Potency [2] | Potency [3] | Potency [4] | Potency [5] | Potency [6] | Potency [7] | Potency [8] | Potency [9] | Potency [10] | Potency [11] | Potency [12] | Potency [13]

COC(=O)c1ccc(O[C@@H]2O[C@H](CO)[C@@H](O)[C@H](O)[C@H]2O)c(OC)c1
inactive: outcome [1] | Potency [2] | Potency [3] | Potency [4] | Potency [5] | Potency [6] | Potency [7] | Potency [8] | Potency [9] | Potency [10] | Potency [11] | Potency [12] | Potency [13]

CC(C)CC(=O)OC[C@H]1O[C@@](COC(=O)CC(C)C)(O[C@H]2O[C@H](CO)[C@@H](O)[C@H](O)[C@H]2O)[C@@H](OC(=O)CC(C)C)[C@@H]1OC(=O)CC(C)C
inactive: outcome [1] inactive [at 17.4 µM] | Potency [2] | Potency [3] | Potency [4] | Potency [5] | Potency [6] | Potency [7] | Potency [8] | Potency [9] | Potency [10] | Potency [11] | Potency [12] | Potency [13]

CC1C/C=C/C=C\CCCCC(O)C/C=C/C(=O)O1 (configuration not stated)
inactive: outcome [1] | Potency [2] | Potency [3] | Potency [4] | Potency [5] | Potency [6] | Potency [7] | Potency [8] | Potency [9] | Potency [10] | Potency [11] | Potency [12] | Potency [13]

Cc1[nH]cnc1C1CCN(c2nc3cccc4c3n2CCC4=O)CC1
inactive: outcome [1] | Potency [2] | Potency [3] | Potency [4] | Potency [5] | Potency [6] | Potency [7] | Potency [8] | Potency [9] | Potency [10] | Potency [11] | Potency [12] | Potency [13]

CC(C#N)C(C)O[C@@H]1O[C@H](CO)[C@@H](O)[C@H](O)[C@H]1O (some centres not stated)
inactive: outcome [1] | Potency [2] | Potency [3] | Potency [4] | Potency [5] | Potency [6] | Potency [7] | Potency [8] | Potency [9] | Potency [10] | Potency [11] | Potency [12] | Potency [13]

COC(=O)C1(Cc2ccc(O)cc2)OC(=O)C(OC)=C1c1ccc(O)cc1 (configuration not stated)
inactive: outcome [1] | Potency [2] | Potency [3] | Potency [4] | Potency [5] | Potency [6] | Potency [7] | Potency [8] | Potency [9] | Potency [10] | Potency [11] | Potency [12] | Potency [13]

CN1C(=O)N[C@@H](Cc2c[nH]c3c(Cl)cccc23)C1=O
inactive: outcome [1] | Potency [2] | Potency [3] | Potency [4] | Potency [5] | Potency [6] | Potency [7] | Potency [8] | Potency [9] | Potency [10] | Potency [11] | Potency [12] | Potency [13]

CCn1nnnc1NCc1ccc(C(C)C)cc1
inactive: outcome [1] | Potency [2] | Potency [3] | Potency [4] | Potency [5] | Potency [6] | Potency [7] | Potency [8] | Potency [9] | Potency [10] | Potency [11] | Potency [12] | Potency [13]

CC(C)C1=CCC(C)(O)C(OC2OC(CO)C(O)C(O)C2O)C1 (configuration not stated)
inactive: outcome [1] | Potency [2] | Potency [3] | Potency [4] | Potency [5] | Potency [6] | Potency [7] | Potency [8] | Potency [9] | Potency [10] | Potency [11] | Potency [12] | Potency [13]

C=C1C(OC(C)=O)C(=O)C2C(C)(C)C(OC(C)=O)CCC2(C)C1CC(OC(C)=O)/C(C)=C/COC(C)=O (configuration not stated)
inactive: outcome [1] inactive [at 17.4 µM] | Potency [2] | Potency [3] | Potency [4] | Potency [5] | Potency [6] | Potency [7] | Potency [8] | Potency [9] | Potency [10] | Potency [11] | Potency [12] | Potency [13]

CC(=O)OC1C=C(C(=O)O)C2(CO)CCC(C)C(C)(CCc3ccoc3)C2C1 (configuration not stated)
inactive: outcome [1] inactive [at 17.4 µM] | Potency [2] | Potency [3] | Potency [4] | Potency [5] | Potency [6] | Potency [7] | Potency [8] | Potency [9] | Potency [10] | Potency [11] | Potency [12] | Potency [13]

CC1OC(OC2C(C)OC(OC3C(OC(=O)/C=C/c4ccc(O)cc4)C(CO)OC(OC4(COC(=O)/C=C/c5ccc(O)cc5)OC(CO)C(O)C4O)C3OC3OCC(O)(CO)C3O)C(O)C2O)C(O)C(O)C1O (configuration not stated)
inactive: outcome [1] inactive [at 9.27 µM] | activity change, negative = cytotoxicity [2] 4.08% [at 11.6 µM] | activity change, negative = cytotoxicity [3] -2.97% [at 11.6 µM] | activity change, negative = cytotoxicity [4] 10% [at 11.6 µM] | activity change, negative = cytotoxicity [5] -0.759% [at 11.6 µM] | activity change, negative = cytotoxicity [6] -8.01% [at 11.6 µM] | activity change, negative = cytotoxicity [7] 0.502% [at 11.6 µM] | activity change, negative = cytotoxicity [8] 2.4% [at 11.6 µM] | activity change, negative = cytotoxicity [9] 8.76% [at 11.6 µM] | activity change, negative = cytotoxicity [10] -0.866% [at 11.6 µM] | activity change, negative = cytotoxicity [11] 28.4% [at 11.6 µM] | activity change, negative = cytotoxicity [12] 1.37% [at 11.6 µM] | activity change, negative = cytotoxicity [13] -2.2% [at 11.6 µM]

CC(C)CC1(C(=O)OCc2ccc(O[C@@H]3O[C@H](CO)[C@@H](O)[C@H](O)[C@H]3O)cc2)CC(=O)OC(C(=O)O)CC(=O)OCC2OC(O1)C(OC(=O)/C=C/c1ccc(O)cc1)C(O)C2O (some centres not stated)
inactive: outcome [1] inactive [at 9.27 µM] | activity change, negative = cytotoxicity [2] -0.106% [at 11.6 µM] | activity change, negative = cytotoxicity [3] 1.66% [at 11.6 µM] | activity change, negative = cytotoxicity [4] -1.89% [at 11.6 µM] | activity change, negative = cytotoxicity [5] 11.3% [at 11.6 µM] | activity change, negative = cytotoxicity [6] 0% [at 11.6 µM] | activity change, negative = cytotoxicity [7] 5.47% [at 11.6 µM] | activity change, negative = cytotoxicity [8] 1.44% [at 11.6 µM] | activity change, negative = cytotoxicity [9] -14.4% [at 11.6 µM] | activity change, negative = cytotoxicity [10] -8.97% [at 11.6 µM] | activity change, negative = cytotoxicity [11] -14.9% [at 11.6 µM] | activity change, negative = cytotoxicity [12] -1.82% [at 11.6 µM] | activity change, negative = cytotoxicity [13] 0.377% [at 11.6 µM]

CC(C)NC[C@H](O)COc1ccc(CCOCC2CC2)cc1
inactive: outcome [1] | Potency [2] | Potency [3] | Potency [4] | Potency [5] | Potency [6] | Potency [7] | Potency [8] | Potency [9] | Potency [10] | Potency [11] | Potency [12] | Potency [13]
